Compound activity (PubChem BioAssay)
NPC1 prom act: NPC1 promoter activation; Huh7 NPC1 promoter luciferase reporter, 24 h; Potency, µM (doses to about 9.22 µM), inactives show top-dose activation, most hits filed as activators; 320,000 tested, 2.4% active; also: % of control where 0% means no effect; nearly all actives have a fitted effect of over 60% in size
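Luminescence read-out of NPC1 promoter-driven luciferase in stably transfected Huh7 cells; compounds delivered in DMSO and left 24 h at 37C, 5% CO2, qHTS titration format.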
Luc counter: blocks Kinase-Glo luciferase, a counter-screen artifact; Kinase-Glo luciferase, ATP luminescence, 8 min; Potency, µM (series often up to 38.3 µM), without a hit: top-dose activity change, negative = inhibition, hits mostly inhibitors; 200,000 tested, 0.28% active; AID 1379; also: % is scaled to controls: 0 for no effect and ±100 for the full control effect; nearly all actives have a fitted effect of over 60% in size
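Luminescence was the read-out, taken after 8-minute incubation at ambient temperature. Luciferase turned over luciferin with 10 uM ATP in imidazole pH 7.2 buffer containing KCl, MgCl2, Tween 20 and BSA.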
SMN2 splice enh: increases expression of the SMN2 splice variant | HEK293 SMN2-luciferase splicing reporter, luminescence, 30-36 h | Potency, µM (highest dose often 46.1 µM), for the others: top-dose activity change, positive = activation, most hits filed as activators | 210,000 tested, 2.8% active; also: % of control where 0% means no effect; nearly all actives have a fitted effect of over 55% in size
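qHTS luciferase splicing reporter: luminescence rises when SMN2 exon 7 is included in transfected HEK293 cells. Compound exposure lasted 30-36 h at 37C, with 4.5 mM final sodium butyrate as control, followed by a ONE-Glo read.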
ELG1 genotox: inducers of genotoxicity in HEK293T ELG1-luciferase cells. AID 504466. 330,000 tested, 1.3% active. Potency, µM (top dose mostly 46 µM), for the others: at the top dose activity change, positive = activation, actives largely listed as activators. HEK293T ELG1-luciferase reporter, luminescence, 16 h; also: % of control where 0% means no effect; nearly all actives have a fitted effect of over 60% in size
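DMSO vehicle served as control against compound-treated ELG1-luciferase HEK293T cells; exposure lasted 16 hr at 37 °C and 5% CO2, followed by ONE-Glo luminescence detection after 30 min.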
Rab9 promoter act: activates the Rab9 promoter; Huh7 Rab9 promoter-luciferase reporter, luminescence, 24 h; AID 485297; Potency, µM (highest dose often 9.22 µM), without a hit: top-dose activation, negative = inhibition, actives largely listed as activators; 320,000 tested, 2.8% active; also: % of control where 0% means no effect; nearly all actives have a fitted effect of over 60% in size
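Luminescence read-out: Huh7 cells stably expressing Rab9-luciferase, treated 24 h with compound at 37 °C, then lysed with luciferase reagent for 10 min at ambient before reading.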
FLuc counter: counter-screen for miR-21 project: firefly luciferase inhibitors or activators | P08659 | purified FLuc, Km substrates, luminescence inhibition | Potency, µM (doses to about 57.5 µM), without a hit: at the highest dose activity change, negative = inhibition, usual class: inhibitors | 360,000 tested, 6.9% active | AID 588342;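 also: plate controls were vehicle for no effect and reference inhibitor for full effect; nearly all actives have a fitted effect of over 55% in size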
Target sequence (P08659 whole entry, looked up): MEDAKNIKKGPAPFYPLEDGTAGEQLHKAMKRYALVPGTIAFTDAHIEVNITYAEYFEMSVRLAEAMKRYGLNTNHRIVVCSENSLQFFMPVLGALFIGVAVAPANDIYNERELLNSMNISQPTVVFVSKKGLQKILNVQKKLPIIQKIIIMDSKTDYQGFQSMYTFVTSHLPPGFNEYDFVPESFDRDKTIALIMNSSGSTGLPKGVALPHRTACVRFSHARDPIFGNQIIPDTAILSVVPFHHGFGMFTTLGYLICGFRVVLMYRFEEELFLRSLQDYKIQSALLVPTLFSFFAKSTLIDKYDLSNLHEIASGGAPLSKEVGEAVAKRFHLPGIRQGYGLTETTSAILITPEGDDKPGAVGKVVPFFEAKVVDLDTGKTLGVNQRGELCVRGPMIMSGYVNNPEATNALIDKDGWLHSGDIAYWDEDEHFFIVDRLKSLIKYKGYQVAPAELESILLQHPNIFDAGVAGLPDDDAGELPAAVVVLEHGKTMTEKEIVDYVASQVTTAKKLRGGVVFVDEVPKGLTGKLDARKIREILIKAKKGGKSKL
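Biochemical qHTS of compounds, final roughly 60 µM downward over six points, against 10 nM purified firefly luciferase using Km concentrations of substrates (10 uM D-luciferin, 10 uM ATP) in Tris acetate pH 7.5 buffer; luminescence output.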
* = called active by the depositor; ? = inconclusive; . = no result shown; [ ] = remark or other dose. An excerpt weighted towards active compounds, which were near 7.4% of everything screened. Calls follow the shape of the dose curve; as a rule, active = well fitted curve in the direction sought with a large enough effect; inconclusive = small, poorly fitted or top-dose-only effect, or another doubt; inactive = no such curve, though single readings can be large; an effect the other way counts as inactive or inconclusive. Potency is read from the fitted curve at half-maximal effect.

SMILES	NPC1 prom act	Luc counter	SMN2 splice enh	ELG1 genotox	Rab9 promoter act	FLuc counter
COc1ccc(OCc2cc(C(=O)NCC3CCOCC3)no2)c(Cl)c1	?	.	.	?	?	13.5µM*
CCOC(=O)c1c(C)n(S(=O)(=O)c2ccc(C)cc2)c2ccc(NS(=O)(=O)c3ccc(C)cc3)cc12	.	.	2.5%	.	.	0.0%
COc1cc(C(=O)Nc2ccc3c(c2)ncn3C)cc(OC)c1OC	-27.3%	.	.	?	-24.7%	?
Cc1ccc(Nc2ncccc2C(=O)O)cc1C	?	-5.1%	19.1%	?	?	16.9µM*
CCCCC[C@H](O)/C=C/C=C/C/C=C\CCCC(=O)O	.	-1.7%	0.4%	.	.	.
COc1ccc(CCNC(=O)c2cnn(-c3ccc(F)cc3)c2C2CCN(C(=O)OC(C)(C)C)CC2)cc1OC	.	.	.	.	.	-1.5%
CCC1CCCCN1C(=O)c1ccc2c(c1)N(Cc1cccc(Cl)c1)C(=O)c1ccccc1S2(=O)=O (stereo not given)	.	.	.	.	.	1.5%
N#CC(Cc1ccc(OC(F)F)cc1)c1nc2ccccc2[nH]1 (stereo not given)	?	-4.2%	?	?	?	8.49µM*
CCCNc1ncnc2c1cnn2-c1ccc(OC)cc1	0.501µM*	-0.7%	-2.7%	2.2%	0.398µM*	5.36µM*
O=S(=O)(Nc1ccc2c(c1)OCO2)c1cccs1	0.1%	-4.2%	-3.2%	-1.8%	2.0%	-2.9%
c1ccc2c(c1)ncn2CCCOc1ccc2c(c1)CCC2	16.3%	2.5%	-28.8%	23.1%	0.3%	15.1µM*
CCOc1cc(/C=C(\C#N)c2nc3ccccc3[nH]2)ccc1OC(C)C(=O)O (stereo not given)	0.9%	.	.	0.3%	-5.2%[1.84 µM]	26.9µM*
O=C1c2ccccc2S(=O)(=O)N1CC1CC(c2ccccc2)=NO1 (stereo not given)	3.16µM*	8.3%	13.6%	4.11µM*	1.41µM*	6.01µM*
C=CCN(C(=O)CSC1=NC(=O)CN1C(C)=O)c1nc(C)c(-c2ccccc2)s1	5.6%	1.5%	?	9.9%	-35.5%	6.75µM*
CCc1cccc(C)c1NC(=O)COCc1cc(-c2ccc3c(c2)OCO3)on1	.	.	.	.	.	-19.0%
CCOc1ccc(N2C(=O)S/C(=C\c3cccn3C)C2=O)cc1	12.3%	2.3%	?	11.5%	29.0%	-3.6%
COc1ccc(C2=NOC(Cn3nc(-c4ccccc4)cc3C(=O)O)C2)cc1 (stereo not given)	-0.2%	.	.	6.9%	-5.5%	4.78µM*
COC(=O)c1cnc(N2CCN(c3ccc(OC)cc3)CC2)c2ccccc12	.	.	.	.	.	-10.3%
Cc1nn(Cc2ccccc2Cl)c(C)c1NC(=O)c1cc(C(C)C)on1	.	.	?	.	.	-14.5%
CCCCc1nn2c(=O)cc(COC(=O)c3ccccc3NC(=O)c3cccc(C)c3)nc2s1	.	.	.	.	.	-5.4%
O=C(Nc1ccc(-c2nc3cc(NC(=O)c4ccccc4F)ccc3o2)cc1)c1ccccc1F	.	.	.	.	.	-2.5%
CCCCC(=O)OCc1cc(=O)n2nc(C3CCCCC3)sc2n1	.	.	.	.	.	-16.3%
C(=N\Nc1cc(N2CCCCC2)ncn1)/c1ccco1	?	.	.	?	?	4.78µM*
Cc1cc(C)c(NC(=O)Cn2c(=O)oc3cc(S(=O)(=O)N4CCCCCC4)ccc32)c(C)c1	.	.	-52.1%	.	.	3.7%
O=C(c1cccc(F)c1)N1CCC[C@@]2(CCN(c3ccccc3)C2)C1	.	-4.0%	-82.8%	.	.	.
SMILES	NPC1 prom act	Luc counter	SMN2 splice enh	ELG1 genotox	Rab9 promoter act	FLuc counter
CC(C)CC(NC(=O)C1CCC(C)CC1)C(=O)Nc1ccccc1F (stereo not given)	-41.7%	.	.	6.3%	-4.0%	0.3%
Cc1cccc(N=C2NN=C(c3ccc4c(c3)OCCO4)CS2)c1	2.82µM*	-20.4%	-3.4%	?	2.82µM*	1.2µM*
O=C(O)c1cc(N=Cc2c(O)c3ccccc3oc2=O)ccc1O	-3.2%	.	.	-6.6%	-4.6%	7.57µM*
Cc1ccc(Nc2nc(-c3ccncc3)cs2)cc1	2.24µM*	-2.6%	.	?	1.26µM*	0.953µM*
O=C(CSc1nc(-c2ccccc2)cs1)NCc1ccco1	0.2%	-2.9%	-7.7%	23.1µM*	3.4%	?
Cc1ccc(-n2c(=O)cc(N3CCC(C)CC3)[nH]c2=O)cc1	-1.1%	-0.3%	-13.7%	-1.9%	5.3%	0.4%
